Results filed as inconclusive are left out. Activity calls are given as the source filed them. How the source made its calls, unless noted: active means hit-call score of the fitted dose curve at least 0.9, where 1 is the maximum; inactive means score below 0.9.
Experiments:
[1] = molecular target: Paired box protein Pax-6 (Homo sapiens) (UniProt P26367); assay: ATG_Pax6_CIS: Attagene CIS-FACTORIAL HepG2 Assay for human Paired Box 6 (PAX6) (AID 2282956); conditions: HepG2 CIS-FACTORIAL PAX6 reporter transcription, RNA readout; actives raise or lower the signal
Chain of Paired box protein Pax-6 (Homo sapiens) (P26367 whole entry, looked up): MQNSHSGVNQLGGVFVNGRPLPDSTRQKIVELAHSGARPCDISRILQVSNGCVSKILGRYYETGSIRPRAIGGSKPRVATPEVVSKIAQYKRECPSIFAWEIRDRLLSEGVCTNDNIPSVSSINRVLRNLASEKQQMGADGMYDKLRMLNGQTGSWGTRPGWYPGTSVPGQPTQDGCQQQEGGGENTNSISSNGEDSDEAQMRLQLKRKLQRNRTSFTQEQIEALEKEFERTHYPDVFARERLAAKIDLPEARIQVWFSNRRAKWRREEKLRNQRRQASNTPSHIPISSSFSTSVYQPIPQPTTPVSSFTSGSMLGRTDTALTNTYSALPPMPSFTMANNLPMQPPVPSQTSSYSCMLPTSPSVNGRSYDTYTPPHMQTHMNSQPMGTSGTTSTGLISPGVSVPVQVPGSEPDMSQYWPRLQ
Summary of the method: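 After twenty-four hours of chemical exposure, transfected HepG2 cells are harvested for RNA. Cis-promoter reporter transcripts are amplified, fluorescently labelled and sized by capillary electrophoresis, with gain and loss of signal scored against DMSO.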

[2] = ATG_PXRE_CIS: Attagene CIS-FACTORIAL HepG2 Assay for human Pregnane X Receptor Element (PXRE) (AID 2282957); conditions: HepG2 Attagene CIS-FACTORIAL PXRE reporter, mRNA; actives raise or lower the signal
Summary of the method: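 Multiplexed cis-reporter assay in transiently transfected human HepG2 cells; 24 h chemical exposure. Reporter transcripts quantified by RT-PCR with fluorescent labeling and capillary electrophoresis.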

[3] = ATG_RORE_CIS: Attagene CIS-FACTORIAL HepG2 Assay for human RAR-related Orphan Receptor Element (RORE) (AID 2282959); conditions: HepG2 Attagene cis-factorial RORE reporter, mRNA; actives raise or lower the signal
Summary of the method: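 Multiplexed reporter assay measuring mRNA induction from a cis promoter element in transiently transfected HepG2 cells after 24 h treatment. Detection via RT-PCR and capillary electrophoresis fluorescence; DMSO serves as baseline.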

[4] = ATG_Sox_CIS: Attagene CIS-FACTORIAL HepG2 Assay for human SRY-box transcription factor (SOX) (AID 2282960); conditions: HepG2 Attagene cis-factorial SOX reporter, mRNA; actives raise or lower the signal
Summary of the method: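 Cells were transfected with reporter constructs under cis-regulatory promoters, then exposed to chemicals for 24 h. Reporter transcripts were quantified by fluorescence after RT-PCR and capillary electrophoresis; activity was fitted in both directions against DMSO.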

[5] = molecular target: Transcription factor Sp1 (Homo sapiens) (UniProt P08047); assay: ATG_Sp1_CIS: Attagene CIS-FACTORIAL HepG2 Assay for human Specificity Protein 1 (Sp1) (AID 2282961); conditions: HepG2 Sp1 cis-reporter transcription, actives raise or lower the signal
Chain of Transcription factor Sp1 (Homo sapiens) (P08047 whole entry, looked up): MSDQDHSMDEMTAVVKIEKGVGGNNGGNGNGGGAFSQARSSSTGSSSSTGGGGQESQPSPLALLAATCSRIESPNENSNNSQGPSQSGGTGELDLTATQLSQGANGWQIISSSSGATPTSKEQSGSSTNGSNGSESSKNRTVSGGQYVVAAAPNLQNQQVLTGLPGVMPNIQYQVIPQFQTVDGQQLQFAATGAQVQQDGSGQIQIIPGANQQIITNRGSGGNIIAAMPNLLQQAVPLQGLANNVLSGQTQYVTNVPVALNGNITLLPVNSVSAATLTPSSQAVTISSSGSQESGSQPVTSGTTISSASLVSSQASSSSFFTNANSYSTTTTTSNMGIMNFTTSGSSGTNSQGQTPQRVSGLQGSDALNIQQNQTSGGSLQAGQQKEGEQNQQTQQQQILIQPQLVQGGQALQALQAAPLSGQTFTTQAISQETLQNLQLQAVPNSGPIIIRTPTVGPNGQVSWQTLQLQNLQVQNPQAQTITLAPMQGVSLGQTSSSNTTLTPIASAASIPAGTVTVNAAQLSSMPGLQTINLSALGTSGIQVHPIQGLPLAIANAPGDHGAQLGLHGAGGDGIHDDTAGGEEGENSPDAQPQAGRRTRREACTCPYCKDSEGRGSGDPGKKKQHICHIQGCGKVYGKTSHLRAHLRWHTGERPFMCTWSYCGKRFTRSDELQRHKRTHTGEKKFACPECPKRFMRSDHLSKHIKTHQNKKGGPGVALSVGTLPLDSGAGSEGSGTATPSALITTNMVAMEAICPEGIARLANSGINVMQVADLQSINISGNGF
Summary of the method: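 Measures mRNA induction of an Sp1-linked reporter in HepG2 cells 24 h post-dosing. Multiplexed reporters read by RT-PCR and capillary electrophoresis; DMSO serves as negative control and baseline.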

[6] = ATG_SREBP_CIS: Attagene CIS-FACTORIAL HepG2 Assay for human Sterol Regulatory Element Binding (SREBP) (AID 2282962); conditions: HepG2 Attagene cis-factorial SREBP reporter, mRNA; actives raise or lower the signal
Summary of the method: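 Twenty-four hours after chemical dosing of transfected HepG2 cultures, reporter RNA was converted to cDNA, amplified, end-labelled with 6-FAM and resolved by capillary electrophoresis. Responses were fitted relative to DMSO.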

[7] = molecular target: Signal transducer and activator of transcription 3 (Homo sapiens) (UniProt P40763); assay: ATG_STAT3_CIS: Attagene CIS-FACTORIAL HepG2 Assay for human Signal Transducer and Activator of Transcription 3 (STAT3) (AID 2282963); conditions: HepG2, Attagene cis-factorial STAT3 reporter transcription; actives raise or lower the signal
Chain of Signal transducer and activator of transcription 3 (Homo sapiens) (P40763 whole entry, looked up): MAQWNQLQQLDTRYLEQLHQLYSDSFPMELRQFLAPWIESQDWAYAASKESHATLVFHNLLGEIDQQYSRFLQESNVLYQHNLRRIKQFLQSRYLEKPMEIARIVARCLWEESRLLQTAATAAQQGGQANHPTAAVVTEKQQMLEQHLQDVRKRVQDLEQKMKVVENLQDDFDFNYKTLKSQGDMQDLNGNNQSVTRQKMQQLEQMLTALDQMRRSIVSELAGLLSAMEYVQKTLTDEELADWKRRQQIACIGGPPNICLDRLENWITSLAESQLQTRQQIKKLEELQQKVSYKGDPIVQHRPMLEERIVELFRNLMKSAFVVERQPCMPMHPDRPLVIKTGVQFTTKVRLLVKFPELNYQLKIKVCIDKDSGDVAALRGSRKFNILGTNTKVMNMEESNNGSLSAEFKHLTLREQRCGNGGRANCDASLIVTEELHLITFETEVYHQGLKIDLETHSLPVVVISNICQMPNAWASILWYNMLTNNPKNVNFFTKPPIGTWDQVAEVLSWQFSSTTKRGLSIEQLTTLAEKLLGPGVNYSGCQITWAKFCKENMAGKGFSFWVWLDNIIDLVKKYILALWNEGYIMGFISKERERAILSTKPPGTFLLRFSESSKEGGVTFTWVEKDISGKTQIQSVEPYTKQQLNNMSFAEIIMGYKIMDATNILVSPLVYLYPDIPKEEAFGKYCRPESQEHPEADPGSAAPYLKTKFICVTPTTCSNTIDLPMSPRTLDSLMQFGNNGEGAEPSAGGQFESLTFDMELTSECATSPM
Summary of the method: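 After a 24 h compound incubation, total RNA from MRTU-transfected HepG2 cells was converted to cDNA and reporter sequences PCR-amplified, labelled and profiled by capillary electrophoresis. Gain and loss of signal were referenced to DMSO.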

[8] = ATG_TA_CIS: Attagene CIS-FACTORIAL HepG2 Assay for human TA Basal Promoter (AID 2282964); conditions: HepG2 Attagene CIS-factorial TA basal promoter reporter; actives raise or lower the signal
Summary of the method: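 HepG2 cells transiently transfected with multiple reporter units under cis promoter elements, reporting endogenous transcription factor activity; this endpoint tracks the TA basal promoter as background control. Reporter mRNA after 24 h dosing measured by RT-PCR/capillary electrophoresis; bidirectional fits versus DMSO.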

[9] = ATG_TCF_b_cat_CIS: Attagene CIS-FACTORIAL HepG2 Assay for human T-Cell-Factor with beta-catenin (TCF/b-cat) (AID 2282965); conditions: HepG2 TCF/beta-catenin cis-reporter transcription, actives raise or lower the signal
Summary of the method: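 Endogenous transcription factor activity is captured through cis-promoter reporter constructs transiently introduced into human HepG2 liver cells. Induced reporter mRNA is measured after 24 h and fitted bidirectionally relative to DMSO.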

[10] = ATG_TAL_CIS: Attagene CIS-FACTORIAL HepG2 Assay for human TAL Basal Promoter (AID 2282966); conditions: HepG2 Attagene cis-factorial TAL promoter reporter; actives raise or lower the signal;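 further: background control endpoint measuring basal TAL promoter reporter mRNA not a specific factor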
Summary of the method: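 Steps: transfect HepG2 with multiple reporter transcription units; dose 24 h; isolate RNA, reverse-transcribe, PCR-amplify, label with 6-FAM, digest with HpaI; resolve by capillary electrophoresis. Bidirectional fitting against DMSO baseline.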

[11] = ATG_VDRE_CIS: Attagene CIS-FACTORIAL HepG2 Assay for human Vitamin D Receptor Element (VDRE) (AID 2282968); conditions: HepG2 VDRE cis-reporter transcription, actives raise or lower the signal
Summary of the method: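 In transiently transfected HepG2 liver cells, gain or loss of reporter mRNA after 24 h exposure is scored relative to DMSO, using fluorescence detection by capillary electrophoresis of RT-PCR products.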

[12] = molecular target: Estrogen receptor (Homo sapiens) (UniProt P03372); assay: ATG_ERa_TRANS: Attagene TRANS-FACTORIAL HepG2 Assay for human Estrogen Receptor alpha (ERa) (AID 2282970; active means hit-call score of the fitted dose curve at least 0.9, where 1 is the maximum); conditions: HepG2 Attagene TRANS ERa GAL4 reporter, mRNA
Chain of Estrogen receptor (Homo sapiens) (P03372 whole entry, looked up, the tested form may be a part): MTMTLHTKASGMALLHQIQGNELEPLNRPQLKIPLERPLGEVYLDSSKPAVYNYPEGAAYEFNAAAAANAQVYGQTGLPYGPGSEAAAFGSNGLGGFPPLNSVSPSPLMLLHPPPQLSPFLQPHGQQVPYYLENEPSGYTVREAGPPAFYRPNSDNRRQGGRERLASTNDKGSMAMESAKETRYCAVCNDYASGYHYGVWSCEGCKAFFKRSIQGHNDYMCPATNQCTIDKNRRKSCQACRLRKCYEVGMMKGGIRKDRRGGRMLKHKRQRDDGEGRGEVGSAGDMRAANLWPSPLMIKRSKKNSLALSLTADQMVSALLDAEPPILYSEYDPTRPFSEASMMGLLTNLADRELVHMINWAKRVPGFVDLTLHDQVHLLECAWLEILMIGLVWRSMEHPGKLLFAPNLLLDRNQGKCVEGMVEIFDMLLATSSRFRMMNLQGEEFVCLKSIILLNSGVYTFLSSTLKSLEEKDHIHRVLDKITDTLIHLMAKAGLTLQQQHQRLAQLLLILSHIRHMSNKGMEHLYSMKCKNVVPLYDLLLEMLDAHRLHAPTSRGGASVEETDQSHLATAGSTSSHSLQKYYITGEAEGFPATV
Summary of the method: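 Multiplexed cell-based reporter format in HepG2: chimeric ERa-Gal4 protein drives GAL4-UAS reporter transcription. Fluorescent reporter mRNA quantified by capillary electrophoresis 24 hours after dosing; endpoint fitted as signal gain against DMSO.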

[13] = molecular target: X-box-binding protein 1 (Homo sapiens) (UniProt P17861); assay: ATG_Xbp1_CIS: Attagene CIS-FACTORIAL HepG2 Assay for human X-box Binding Protein 1 (XBP1) (AID 2282972); conditions: HepG2 XBP1 cis-element reporter, Attagene multiplex; actives raise or lower the signal
Chain of X-box-binding protein 1 (Homo sapiens) (P17861 whole entry, looked up): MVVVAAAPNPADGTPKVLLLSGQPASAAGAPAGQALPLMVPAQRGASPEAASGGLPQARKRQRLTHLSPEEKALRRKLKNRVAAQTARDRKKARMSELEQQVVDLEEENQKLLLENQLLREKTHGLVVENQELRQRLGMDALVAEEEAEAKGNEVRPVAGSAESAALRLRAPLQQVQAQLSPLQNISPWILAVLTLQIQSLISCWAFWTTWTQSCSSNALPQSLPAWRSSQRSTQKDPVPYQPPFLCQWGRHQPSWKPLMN
Summary of the method: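 After a 24-hour chemical exposure of HepG2 cells carrying cis-regulated reporters, reporter mRNA levels are assessed. Quantification uses RT-PCR, 6-FAM labelling and capillary electrophoresis. Gain- or loss-of-signal is fitted against DMSO.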

[14] = ATG_TGFb_CIS: Attagene CIS-FACTORIAL HepG2 Assay for human Transforming Growth Factor (TGF) (AID 2282967); conditions: HepG2 Attagene CIS TGFb reporter, mRNA transcription; actives raise or lower the signal
Summary of the method: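 HepG2 cells transiently transfected with cis-promoter-driven multiple reporter units measure endogenous TF activity; reporter mRNA quantified at 24 h by RT-PCR, FAM labeling, HpaI digestion and capillary electrophoresis. Bidirectional fit vs DMSO.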

[15] = ATG_M_19_TRANS: Attagene TRANS-FACTORIAL HepG2 Assay for M19 Transcription Factor (Internal Marker) (AID 2282974; active means hit-call score of the fitted dose curve at least 0.9, where 1 is the maximum); conditions: HepG2 Attagene TRANS-FACTORIAL M19 internal marker reporter
Summary of the method: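 After transfection of HepG2 with GAL4-UAS-driven reporter constructs, cells are dosed for 24 h. Total RNA is reverse-transcribed, reporter sequences PCR-amplified and labelled, then HpaI-digested and sized by capillary electrophoresis.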

[16] = ATG_GAL4_TRANS: Attagene TRANS-FACTORIAL HepG2 Assay for GAL4 (Internal Marker) (AID 2282976; active means hit-call score of the fitted dose curve at least 0.9, where 1 is the maximum); conditions: HepG2 Attagene TRANS GAL4 internal marker reporter
Summary of the method: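 Liver HepG2 line bearing multiplexed GAL4-UAS reporter constructs; 24 h chemical treatment. Transcripts were quantified as fluorescent fragments on capillary electrophoresis after RT-PCR and HpaI cut, with activity fitted upward from DMSO.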

[17] = molecular target: Estrogen-related receptor gamma (Homo sapiens) (UniProt P62508); assay: ATG_ERRg_TRANS: Attagene TRANS-FACTORIAL HepG2 Assay for human Estrogen-Related Receptor gamma (ERRg) (AID 2282977; active means hit-call score of the fitted dose curve at least 0.9, where 1 is the maximum;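 further: hits increase reporter signal over DMSO so potencies reflect activators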); conditions: HepG2 Attagene TRANS reporter, ERRg transactivation
Chain of Estrogen-related receptor gamma (Homo sapiens) (P62508 whole entry, looked up, the tested form may be a part): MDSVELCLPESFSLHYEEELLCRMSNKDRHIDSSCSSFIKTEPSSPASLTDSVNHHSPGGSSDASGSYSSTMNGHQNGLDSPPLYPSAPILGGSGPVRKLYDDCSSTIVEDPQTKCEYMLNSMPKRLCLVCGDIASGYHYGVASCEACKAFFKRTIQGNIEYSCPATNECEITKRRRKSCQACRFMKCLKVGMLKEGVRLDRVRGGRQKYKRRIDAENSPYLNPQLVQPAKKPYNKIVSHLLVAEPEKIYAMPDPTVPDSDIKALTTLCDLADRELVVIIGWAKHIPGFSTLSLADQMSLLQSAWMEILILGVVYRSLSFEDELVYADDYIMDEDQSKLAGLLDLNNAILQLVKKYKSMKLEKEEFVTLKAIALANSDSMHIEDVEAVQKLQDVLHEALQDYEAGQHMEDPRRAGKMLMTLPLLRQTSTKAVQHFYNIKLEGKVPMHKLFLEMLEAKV
Summary of the method: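 Transient HepG2 transfectants, 24 h compound exposure, GAL4-UAS reporter mRNA by RT-PCR/6-FAM labelling/capillary electrophoresis; positive direction vs DMSO.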

[18] = molecular target: Steroid hormone receptor ERR1 (Homo sapiens) (UniProt P11474); assay: ATG_ERRa_TRANS: Attagene TRANS-FACTORIAL HepG2 Assay for human Estrogen-Related Receptor alpha (ERRa) (AID 2282971; active means hit-call score of the fitted dose curve at least 0.9, where 1 is the maximum); conditions: HepG2 Attagene TRANS reporter, ERRa transactivation
Chain of Steroid hormone receptor ERR1 (Homo sapiens) (P11474 whole entry, looked up, the tested form may be a part): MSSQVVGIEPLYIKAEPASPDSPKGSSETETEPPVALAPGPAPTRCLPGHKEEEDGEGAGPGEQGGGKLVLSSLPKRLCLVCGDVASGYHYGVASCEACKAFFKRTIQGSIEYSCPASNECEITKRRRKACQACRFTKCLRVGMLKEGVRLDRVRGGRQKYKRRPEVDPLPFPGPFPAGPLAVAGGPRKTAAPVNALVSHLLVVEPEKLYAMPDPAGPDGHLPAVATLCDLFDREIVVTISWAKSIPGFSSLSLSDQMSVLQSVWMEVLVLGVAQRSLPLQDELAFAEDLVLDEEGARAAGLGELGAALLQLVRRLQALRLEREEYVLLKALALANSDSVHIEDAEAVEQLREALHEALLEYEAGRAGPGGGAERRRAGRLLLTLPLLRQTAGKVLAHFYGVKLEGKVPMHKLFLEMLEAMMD
Summary of the method: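 Signal gain relative to DMSO for an ERRa-Gal4 chimeric receptor, read as reporter mRNA by RT-PCR/capillary electrophoresis. Human HepG2 liver cells, transient multiplex reporter transfection, 24 h chemical exposure.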

SMILES	outcome [1]	AC50 [2]	outcome [3]	outcome [4]	outcome [5]	outcome [6]	outcome [7]	outcome [8]	outcome [9]	outcome [10]	outcome [11]	outcome [12]	outcome [13]	outcome [2]	outcome [14]	outcome [15]	outcome [16]	outcome [17]	AC50 [12]	outcome [18]
COc1c2ccoc2cc2oc(=O)ccc12	inactive	26.9 µM (active)	inactive	inactive	inactive	inactive	inactive	inactive	inactive	inactive	inactive	inactive	inactive							
CCCCOCCOC(=O)COc1nc(Cl)c(Cl)cc1Cl	inactive		inactive	inactive	inactive	inactive	inactive	inactive	inactive	inactive	inactive	inactive	inactive	inactive	inactive	inactive				
CC1=CC[C@H]2C[C@@H]1C2(C)C	inactive		inactive	inactive	inactive	inactive	inactive		inactive	inactive	inactive	inactive	inactive	inactive		inactive				
C=C(C)C(=O)OCCOc1ccccc1	inactive	68.5 µM (active)	inactive	inactive	inactive	inactive	inactive	inactive	inactive	inactive	inactive	inactive	inactive		inactive		inactive	inactive		
CC(C)COC(=O)C=Cc1ccccc1	inactive	27.2 µM (active)	inactive	inactive	inactive	inactive	inactive		inactive	inactive	inactive		inactive		inactive				71.6 µM (active)	
c1ccc(-c2ccccn2)nc1	inactive		inactive	inactive	inactive	inactive	inactive	inactive	inactive	inactive	inactive	inactive	inactive	inactive	inactive			inactive		
CCCCCCCC/C=C\CCCCCCCC(=O)O	inactive		inactive	inactive	inactive	inactive		inactive	inactive	inactive		inactive	inactive	inactive	inactive					
Cc1cccc(C(=O)O)c1	inactive		inactive	inactive	inactive	inactive	inactive	inactive	inactive	inactive	inactive	inactive	inactive	inactive	inactive		inactive			inactive
O=C1OC(=O)c2cc(Oc3ccc4c(c3)C(=O)OC4=O)ccc21	inactive		inactive	inactive	inactive	inactive	inactive	inactive	inactive	inactive	inactive		inactive	inactive	inactive		inactive			

— PubChem BioAssay (EPA / NIEHS)
